Growth data for 8 molecules are collected here from PubChem BioAssay (NCI).

Compounds without any hit were thinned out: in the full panel of roughly 83,000, 20% have a hit.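 Single-concentration screen, 48 h exposure, 96-well plates. Endpoint: percent growth. Below 10 = active.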 Unmarked numbers belong to inactive results. Calls of active or inactive are those of the source.

Test systems include NCI-H23 lung; NCI-H226 lung; NCI-H322M lung; HOP-62 NSCLC; NCI-H460 lung; HOP-92 NSCLC; NCI-H522 lung; A549/ATCC NSCLC; 786-0 renal; COLO 205 colon; DU-145 prostate; K-562 leukemia; MALME-3M melanoma; MDA-MB-231 breast; RXF 393 renal; SF-268 CNS; SF-295 CNS; SF-539 CNS; UACC-257 melanoma; M14 melanoma.
Common to all, as to assay: NCI-60 one-dose screen, 48 h (100 = growth as untreated, 0 = no growth, -100 = all killed)
Settings in all cases: 10 µM unless noted

With `COc1ccc(Oc2ccc(/C=C/C(=O)c3cc4ccccc4oc3=O)cc2)cc1`, the growth was 81% in the assay with NCI-H23 lung; 92.2% in the assay on NCI-H226 lung; 84.5% in the assay with NCI-H322M lung; 85.6% with HOP-62 NSCLC; 102% in the assay with NCI-H460 lung; 58.2% in the assay with HOP-92 NSCLC. In addition, the growth was 65.1% in the assay on NCI-H522 lung; 95.2% in the assay on A549/ATCC NSCLC; 108% in the assay with 786-0 renal; 120% with COLO 205 colon; 101% in the assay on DU-145 prostate; 78.7% with K-562 leukemia. The growth was 94.2% with MALME-3M melanoma; 76% in the assay with MDA-MB-231 breast; 100% with RXF 393 renal; 80.9% in the assay on SF-268 CNS; 104% in the assay with SF-295 CNS; 92.5% with SF-539 CNS. The growth in the assay on UACC-257 melanoma is 93.3%.
With `N#Cc1c(-c2ccccc2)nc2c(c(-c3ccc(Cl)cc3)nn2-c2ccccc2)c1-c1ccc([N+](=O)[O-])cc1`, the growth in the assay with NCI-H23 lung was 96%; with NCI-H226 lung, 94.7%; in the assay on NCI-H322M lung it was 97%; with HOP-62 NSCLC, 94.7%; with NCI-H460 lung it was 103%; in the assay with HOP-92 NSCLC it was 103%. Besides, the growth in the assay with NCI-H522 lung is 91.7%; with A549/ATCC NSCLC it was 100%; with 786-0 renal, 110%; with COLO 205 colon, 110%; with DU-145 prostate it was 101%; in the assay with K-562 leukemia it was 101%. Moreover, the growth is 101% in the assay with MALME-3M melanoma; 102% in the assay with MDA-MB-231 breast; 109% with RXF 393 renal; 98.6% in the assay with SF-268 CNS; 98.7% in the assay on SF-295 CNS; 95.9% in the assay with SF-539 CNS. Further, the growth in the assay with UACC-257 melanoma is 96.2%.
For `C=CCn1cc(-c2nc3ccccc3s2)c2cc(-c3ccc4c5c(cccc35)C(=O)N(CCO)C4=O)ccc21`, the growth in the assay on NCI-H23 lung was 99.7%; in the assay on NCI-H226 lung, 90.3%; in the assay on NCI-H322M lung, 98.8%; with HOP-62 NSCLC, 90.6%; with NCI-H460 lung, 98.1%; with HOP-92 NSCLC, 78.7%. For the same molecule, the growth with NCI-H522 lung is 88.7%; with A549/ATCC NSCLC, 95%; with 786-0 renal, 97.6%; in the assay on COLO 205 colon, 116%; in the assay on DU-145 prostate, 107%; in the assay with K-562 leukemia, 90.8%. Besides, the growth is 119% in the assay with MALME-3M melanoma; 85.2% in the assay with MDA-MB-231 breast; 100% in the assay with RXF 393 renal; 90.5% in the assay with SF-268 CNS; 91.2% in the assay on SF-295 CNS; 104% with SF-539 CNS. Also, the growth in the assay on UACC-257 melanoma is 107%.
As to `COC12C=C/C(=C(/C(=O)OCCSc3ccnn3C)C(=O)CCCCCCCCC3(OC)C=C/C(=C(/C(=O)OCCSc4ccnn4C)C(=O)CCCCCCCC1)O3)O2`, the growth with NCI-H23 lung is -44% (active); in the assay on NCI-H226 lung, -53.6% (active); in the assay with NCI-H322M lung it was 11.6%; in the assay on HOP-62 NSCLC it was 27.9%; in the assay with NCI-H460 lung it was 3.85% (active); with HOP-92 NSCLC, -18.9% (active). The growth was -17.3% (active) in the assay with NCI-H522 lung; 5.51% (active) with A549/ATCC NSCLC; -29.2% (active) in the assay on 786-0 renal; -41.7% (active) in the assay with COLO 205 colon; 23% in the assay with DU-145 prostate; 1.16% (active) with K-562 leukemia. The growth is -32.2% (active) with MALME-3M melanoma; -11% (active) with MDA-MB-231 breast; -79.1% (active) in the assay with RXF 393 renal; 16% with SF-268 CNS; -3.35% (active) with SF-295 CNS; -0.264% (active) in the assay with SF-539 CNS. The growth in the assay with UACC-257 melanoma was 40.3%.
Turning to `COCCn1cc(-c2csc(-c3c[nH]c4ccccc34)n2)c2cccnc21`, the growth in the assay on NCI-H23 lung was 42.2%; with NCI-H226 lung it was 60.9%; in the assay on NCI-H322M lung, 61%; with HOP-62 NSCLC it was 38.2%; with NCI-H460 lung, 18.8%; in the assay with HOP-92 NSCLC it was 55.5%. For the same molecule, the growth is -33.6% (active) in the assay with NCI-H522 lung; 25% in the assay on A549/ATCC NSCLC; 43.5% in the assay on 786-0 renal; -8.68% (active) with COLO 205 colon; 62.3% with DU-145 prostate; 18.1% in the assay with K-562 leukemia. Moreover, the growth was 52.3% in the assay on MALME-3M melanoma; 35% in the assay with MDA-MB-231 breast; 72.2% in the assay with RXF 393 renal; 50.1% in the assay on SF-268 CNS; 25.8% in the assay on SF-295 CNS; 43.5% in the assay on SF-539 CNS. Moreover, the growth in the assay on UACC-257 melanoma was 45.9%; with M14 melanoma, 18.6%.
As for `Cc1nn(-c2ccc([N+](=O)[O-])cc2)c2ncnc(N/N=C/c3ccccc3O)c12`, the growth is 15.3% in the assay with NCI-H23 lung; 35% in the assay with NCI-H226 lung; 13.4% in the assay on NCI-H322M lung; -2.87% (active) with HOP-62 NSCLC; 0.666% (active) in the assay on NCI-H460 lung; 36.6% in the assay on HOP-92 NSCLC. Moreover, the growth with NCI-H522 lung is 0.557% (active); in the assay with A549/ATCC NSCLC it was 13%; with 786-0 renal it was 3.2% (active); in the assay on COLO 205 colon, 1.21% (active); in the assay with DU-145 prostate it was 20.7%; with K-562 leukemia it was 11.2%. The growth in the assay with MALME-3M melanoma is 2.12% (active); in the assay on MDA-MB-231 breast it was 29%; in the assay with RXF 393 renal, 15.7%; with SF-268 CNS, 9.25% (active); in the assay with SF-295 CNS, 12.6%; in the assay with SF-539 CNS, 7.49% (active). For the same molecule, in the assay with UACC-257 melanoma, the growth was 13.2%.
For `O=C(Cn1nc(-c2cccc3ccccc23)ccc1=O)NCc1cccc(Cl)c1`, the growth with NCI-H23 lung was 45.2% [50 µM]; with NCI-H226 lung, 38.2% [50 µM]; with NCI-H322M lung, 70.4% [50 µM]; in the assay with HOP-62 NSCLC, 72.2% [50 µM]; in the assay on NCI-H460 lung, 32.2% [50 µM]; in the assay on HOP-92 NSCLC it was 26.3% [50 µM]. The growth is 17.1% [50 µM] with NCI-H522 lung; 28.5% [50 µM] in the assay with A549/ATCC NSCLC; 37.7% [50 µM] in the assay on 786-0 renal; 37.3% [50 µM] in the assay on COLO 205 colon; 55.7% [50 µM] in the assay on DU-145 prostate; 20.4% [50 µM] with K-562 leukemia. Also, the growth was 70.5% [50 µM] in the assay with MALME-3M melanoma; 55% [50 µM] with MDA-MB-231 breast; 37.7% [50 µM] with RXF 393 renal; 52.9% [50 µM] with SF-268 CNS; 18.7% [50 µM] with SF-295 CNS; 58.3% [50 µM] in the assay with SF-539 CNS. The growth in the assay with UACC-257 melanoma was 44.2% [50 µM].
In the case of `O=c1c2ccccc2n(C[C@H]2CO2)c2ccccc12`, the growth in the assay with NCI-H23 lung was -58.2% (active); with NCI-H226 lung, 51.4%; in the assay with NCI-H322M lung, 20%; in the assay on HOP-62 NSCLC, -12.8% (active); with NCI-H460 lung, -40.5% (active); in the assay on HOP-92 NSCLC, -3.5% (active). Moreover, the growth was -37.5% (active) in the assay on NCI-H522 lung; -37.2% (active) in the assay with A549/ATCC NSCLC; -14.1% (active) with 786-0 renal; 2.46% (active) in the assay on COLO 205 colon; 2.26% (active) in the assay on DU-145 prostate; 8.2% (active) in the assay with K-562 leukemia. Also, the growth is -74.3% (active) with MALME-3M melanoma; 5.95% (active) with MDA-MB-231 breast; -67.1% (active) in the assay on RXF 393 renal; -8.61% (active) in the assay on SF-268 CNS; 5.39% (active) with SF-295 CNS; -22.1% (active) in the assay with SF-539 CNS. The growth in the assay on UACC-257 melanoma is -10.1% (active).
